Measurements as given in PubChem BioAssay (EPA / NIEHS).
Active and inactive are the calls of the source. How the source made its calls: active means hit-call score of the fitted dose curve at least 0.9, where 1 is the maximum; inactive means score below 0.9.

Assays:
[1] = read-out: Transforming growth factor beta 1 (TGFb1), TGFB1 (gene 7040); assay: BSK_KF3CT_TGFb1: BioMAP Diversity Plus: KF3CT Assay for Transforming growth factor beta 1 (TGFb1) Biomarker Activity (AID 2283072); details: primary human keratinocytes with fibroblasts; actives raise or lower the signal
Outline: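 Primary human skin cells (keratinocytes, foreskin fibroblasts) were co-cultured, exposed to test chemical and sampled at 24 h. TGF-b1 levels were measured by ELISA and fitted bidirectionally relative to DMSO.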

[2] = read-out: C-C motif chemokine 2 (Homo sapiens) (UniProt P13500); assay: BSK_KF3CT_MCP1: BioMAP Diversity Plus: KF3CT Assay for Monocyte Chemoattractant Protein 1 (MCP1/CCL2) Biomarker Activity (AID 2283073); details: primary human keratinocytes with fibroblasts; actives raise or lower the signal
Outline: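 ELISA read-out of MCP-1, 24 h post-dose, in primary human skin keratinocytes co-cultured with fibroblasts. Parallel SRB staining monitors cytotoxicity; changes fitted both directions relative to DMSO.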

[3] = read-out: Matrix Metallopeptidase 9 (MMP9), MMP9 (gene 4318); assay: BSK_KF3CT_MMP9: BioMAP Diversity Plus: KF3CT Assay for Matrix Metallopeptidase 9 (MMP9) Biomarker Activity (AID 2283074); details: primary human keratinocytes with fibroblasts; actives raise or lower the signal;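 on AC50: MMP9 protein level quantified by ELISA in the co-culture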
Outline: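 Human keratinocyte/foreskin fibroblast co-culture; compound added; 24 h; MMP-9 by ELISA; bidirectional fit vs DMSO baseline.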

[4] = read-out: urokinase plasminogen activator (uPA), PLAU (gene 5328); assay: BSK_KF3CT_uPA: BioMAP Diversity Plus: KF3CT Assay for urokinase plasminogen activator (uPA) Biomarker Activity (AID 2283075); details: primary human keratinocytes with fibroblasts; actives raise or lower the signal
Outline: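 ELISA readout of uPA, analyzed for signal gain or loss relative to DMSO, from a human primary keratinocyte–foreskin fibroblast co-culture measured 24 h after chemical treatment.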

CD40, CD40 (gene 958) [5] = assay: BSK_LPS_CD40: BioMAP Diversity Plus: LPS Assay for CD40 Biomarker Activity (AID 2283076); details: primary human HUVEC with PBMC; actives raise or lower the signal
Outline: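 In the LPS system of human endothelial cells with peripheral blood mononuclear cells, CD40 levels were read by ELISA 24 h post-treatment. Signal changes in either direction were fitted against the DMSO baseline, with parallel SRB protein staining.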

[6] = read-out: E-selectin (Homo sapiens) (UniProt P16581); assay: BSK_LPS_Eselectin: BioMAP Diversity Plus: LPS Assay for Eselectin Biomarker Activity (AID 2283077); details: primary human HUVEC with PBMC; actives raise or lower the signal
Outline: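 E-selectin ELISA on LPS-stimulated endothelial cell/PBMC co-cultures, read 24 h post-treatment; gains and losses fitted against DMSO. Parallel SRB staining (0.1% SRB after 10% TCA fixation, 560 nm) flags overt cytotoxicity.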

[7] = read-out: Interleukin-8 (IL8), CXCL8 (gene 3576); assay: BSK_LPS_IL8: BioMAP Diversity Plus: LPS Assay for Interleukin-8 (IL8) Biomarker Activity (AID 2283078); details: primary human HUVEC with PBMC; actives raise or lower the signal
Outline: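 ELISA read-out of IL-8 after 24 h chemical treatment of LPS-activated endothelial/PBMC human primary co-cultures. Changes either up or down relative to DMSO; overt cytotoxicity checked by sulforhodamine B staining in parallel wells.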

[8] = BSK_LPS_SRB: Viability Assessment in the BioMAP Diversity Plus: LPS Assay (AID 2283079); details: primary human HUVEC with PBMC;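 further: total protein by sulforhodamine B absorbance as a cytotoxicity measure; measured one day after compound addition; fitted in both directions against DMSO so loss or gain of signal counts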
Outline: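 SRB viability endpoint: cells fixed with 10% TCA, stained with 0.1% SRB, read at 560 nm, 24 h post-dose. HUVEC/PBMC co-culture; signal change in either direction scored relative to DMSO.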

[9] = read-out: Interleukin-1 alpha (IL1a), IL1A (gene 3552); assay: BSK_LPS_IL1a: BioMAP Diversity Plus: LPS Assay for Interleukin-1 alpha (IL1a) Biomarker Activity (AID 2283080); details: primary human HUVEC with PBMC; actives raise or lower the signal
Outline: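 Readout is IL-1a level by ELISA, 24 h post-dose, fitted as gain or loss relative to DMSO. System: LPS-activated human primary co-culture of vascular endothelium and peripheral blood mononuclear cells, with parallel SRB total-protein cytotoxicity.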

[10] = read-out: Monocyte Chemoattractant Protein-1 (MCP1), CCL2 (gene 6347); assay: BSK_LPS_MCP1: BioMAP Diversity Plus: LPS Assay for Monocyte Chemoattractant Protein-1 (MCP1) Biomarker Activity (AID 2283081); details: primary human HUVEC with PBMC; actives raise or lower the signal;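 on AC50: secreted MCP-1 protein quantified by ELISA in culture supernatant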
Outline: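 Secreted MCP-1 read by ELISA at 24 h post-dosing in an LPS-activated co-culture of endothelial cells with peripheral blood mononuclear cells. Fits run in both directions, DMSO as baseline; parallel SRB staining tracks overt cytotoxicity.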

[11] = BSK_LPS_PGE2: BioMAP Diversity Plus: LPS Assay for Prostaglandin E2 (PGE2) Biomarker Activity (AID 2283082); details: primary human HUVEC with PBMC; actives raise or lower the signal
Outline: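 LPS-activated HUVEC/PBMC co-culture; cmpd dosed, 24 h; PGE2 by ELISA; bidirectional fit vs DMSO; SRB (0.1%, TCA-fixed, 560 nm) in parallel plates for overt cytotox.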

[12] = read-out: Macrophage colony-stimulating factor (MCSF), CSF1 (gene 1435); assay: BSK_LPS_MCSF: BioMAP Diversity Plus: LPS Assay for Macrophage colony-stimulating factor (MCSF) Biomarker Activity (AID 2283083); details: primary human HUVEC with PBMC; actives raise or lower the signal
Outline: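 Bidirectional fitting against DMSO was applied to M-CSF levels read by ELISA at 24 h post-dose. The system pairs human umbilical vein endothelium with peripheral blood mononuclear cells; parallel SRB staining tracked cytotoxicity.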

[13] = read-out: Tissue Factor, F3 (gene 2152); assay: BSK_LPS_TissueFactor: BioMAP Diversity Plus: LPS Assay for Tissue Factor Biomarker Activity (AID 2283084); details: primary human HUVEC with PBMC; actives raise or lower the signal
Outline: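 Compound was added to an endothelial cell/PBMC co-culture, and after 24 h tissue factor (CD142) was read by ELISA. Gain or loss of signal was fitted against a DMSO baseline, and parallel SRB staining (560 nm) tracked overt cytotoxicity.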

[14] = read-out: Tumor necrosis factor (Homo sapiens) (UniProt P01375); assay: BSK_LPS_TNFa: BioMAP Diversity Plus: LPS Assay for Tumour Necrosis Factor alpha (TNFa) Biomarker Activity (AID 2283085); details: primary human HUVEC with PBMC; actives raise or lower the signal
Outline: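 Read-out is ELISA of TNFa in primary human endothelial cell–PBMC co-cultures at 24 h after compound. Activity in either direction was fitted against DMSO.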

[15] = read-out: Vascular cell adhesion molecule 1 (VCAM1), VCAM1 (gene 7412); assay: BSK_LPS_VCAM1: BioMAP Diversity Plus: LPS Assay for Vascular cell adhesion molecule 1 (VCAM1) Biomarker Activity (AID 2283086); details: primary human HUVEC with PBMC; actives raise or lower the signal
Outline: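 HUVEC + PBMC co-culture, LPS system; compound 24 h; VCAM-1 by ELISA; bidirectional fit vs DMSO control; parallel SRB (0.1%, TCA-fixed, 560 nm) for cytotoxicity.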

CD38, CD38 (gene 952) = assay: BSK_SAg_CD38: BioMAP Diversity Plus: SAg Assay for CD38 Biomarker Activity (AID 2283087); details: primary human HUVEC with PBMC; actives raise or lower the signal
Outline: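 Human HUVEC plus PBMC co-culture stimulated with superantigen; CD38 measured by ELISA 24 h after chemical dosing. Fluorescence read-out, bidirectional fit against DMSO; cytotoxicity tracked in parallel by SRB and Alamar Blue.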

CD40, CD40 (gene 958) [16] = assay: BSK_SAg_CD40: BioMAP Diversity Plus: SAg Assay for CD40 Biomarker Activity (AID 2283088); details: primary human HUVEC with PBMC; actives raise or lower the signal
Outline: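 CD40 is measured by fluorescence ELISA in an endothelial/PBMC primary human co-culture at 24 h post-dose. Fitting is bidirectional, DMSO baseline. Parallel SRB staining (560 nm) flags cytotoxicity.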

CD69, CD69 (gene 969) = assay: BSK_SAg_CD69: BioMAP Diversity Plus: SAg Assay for CD69 Biomarker Activity (AID 2283089); details: primary human HUVEC with PBMC; actives raise or lower the signal;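 on AC50: cell surface CD69 protein quantified by ELISA with fluorescence detection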
Outline: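 Primary human vascular co-culture (umbilical vein endothelium with peripheral blood mononuclear cells) exposed to test chemical for 24 h. CD69 levels quantified by fluorescence ELISA; DMSO served as negative control for bidirectional fitting.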

[17] = read-out: E-selectin (Homo sapiens) (UniProt P16581); assay: BSK_SAg_Eselectin: BioMAP Diversity Plus: SAg Assay for Eselectin Biomarker Activity (AID 2283091); details: primary human HUVEC with PBMC; actives raise or lower the signal
Outline: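 Cell-surface E-selectin is read by ELISA at 24 h in the SAg co-culture of HUVEC and PBMC. Curves are fitted in both directions relative to DMSO. Parallel SRB total-protein staining tracks overt toxicity.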

[18] = read-out: Monocyte Chemoattractant Protein-1 (MCP1), CCL2 (gene 6347); assay: BSK_SAg_MCP1: BioMAP Diversity Plus: SAg Assay for Monocyte Chemoattractant Protein-1 (MCP1) Biomarker Activity (AID 2283090); details: primary human HUVEC with PBMC; actives raise or lower the signal
Outline: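 MCP-1 levels in the endothelial–PBMC SAg co-culture were quantified by ELISA at 24 h post-dosing; both increases and decreases versus DMSO scored. Cytotoxicity monitored by SRB total protein in parallel cultures.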

Measured: AC50

Sequence of E-selectin (Homo sapiens) (P16581 whole entry, looked up): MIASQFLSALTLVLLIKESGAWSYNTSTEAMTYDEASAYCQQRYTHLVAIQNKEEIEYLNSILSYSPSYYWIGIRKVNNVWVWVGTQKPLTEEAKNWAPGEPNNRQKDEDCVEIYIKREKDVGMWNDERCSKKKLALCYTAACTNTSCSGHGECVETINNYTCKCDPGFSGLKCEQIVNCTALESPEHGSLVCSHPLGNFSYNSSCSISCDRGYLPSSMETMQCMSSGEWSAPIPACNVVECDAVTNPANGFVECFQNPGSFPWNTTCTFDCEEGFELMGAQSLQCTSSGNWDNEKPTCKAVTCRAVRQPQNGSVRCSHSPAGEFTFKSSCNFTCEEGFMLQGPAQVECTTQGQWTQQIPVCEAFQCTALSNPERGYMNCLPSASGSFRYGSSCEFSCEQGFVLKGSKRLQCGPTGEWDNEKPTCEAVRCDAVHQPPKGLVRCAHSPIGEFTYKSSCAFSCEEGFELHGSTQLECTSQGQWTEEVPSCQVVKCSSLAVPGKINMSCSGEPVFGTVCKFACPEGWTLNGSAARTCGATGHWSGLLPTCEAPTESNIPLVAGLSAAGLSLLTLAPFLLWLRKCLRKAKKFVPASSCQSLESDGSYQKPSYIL
Sequence of Tumor necrosis factor (Homo sapiens) (P01375 whole entry, looked up): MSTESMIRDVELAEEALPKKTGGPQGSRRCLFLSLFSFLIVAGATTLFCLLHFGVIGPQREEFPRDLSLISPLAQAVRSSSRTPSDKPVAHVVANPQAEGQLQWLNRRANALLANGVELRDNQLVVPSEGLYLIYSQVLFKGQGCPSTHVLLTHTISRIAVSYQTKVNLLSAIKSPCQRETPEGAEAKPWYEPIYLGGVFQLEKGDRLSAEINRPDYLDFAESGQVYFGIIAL

CCCCCCCCCCCCCCCCCC[N+](C)(C)Cc1ccccc1
active: [2] 6.52 µM | [3] 2.75 µM | [4] 2.95 µM | CD40, CD40 (gene 958) [5] 2.74 µM | [6] 2.87 µM | [7] 5.17 µM | [8] 2.66 µM | [9] 2.71 µM | [10] 2.97 µM | [12] 2.73 µM | [13] 2.69 µM | [14] 3.58 µM | [15] 3.09 µM | CD38, CD38 (gene 952) 2.73 µM | CD40, CD40 (gene 958) [16] 2.74 µM | CD69, CD69 (gene 969) 2.73 µM | [17] 4.86 µM
inactive: [1] | [11]

OCCN1CN(CCO)CN(CCO)C1
active: [1] 3.97 µM | CD40, CD40 (gene 958) [5] 36 µM | [6] 29.9 µM | [7] 28.2 µM | [9] 31.4 µM | [10] 13.1 µM | [12] 25.7 µM | [13] 20 µM | [14] 36.6 µM | [15] 31.1 µM | CD38, CD38 (gene 952) 31.6 µM | CD40, CD40 (gene 958) [16] 31.1 µM | CD69, CD69 (gene 969) 38.7 µM | [17] 20 µM
inactive: [2] | [3] | [4] | [8] | [11]

C[C@]12CC[C@@H]3c4ccc(O)cc4CC[C@H]3[C@@H]1C[C@@H](O)[C@@H]2O
inactive: [1] | [2] | [3] | [4] | CD40, CD40 (gene 958) [5] | [6] | [7] | [8] | [9] | [10] | [11] | [12] | [13] | [14] | [15] | CD38, CD38 (gene 952) | CD40, CD40 (gene 958) [16] | CD69, CD69 (gene 969) | [18] | [17]

C=COC(=O)C(C)(C)CCCCCC
inactive: [1] | [11] | CD38, CD38 (gene 952)
active: [2] 25.9 µM | [3] 33 µM | [4] 28 µM | CD40, CD40 (gene 958) [5] 31.7 µM | [6] 30.6 µM | [7] 33.1 µM | [8] 34.6 µM | [9] 33.6 µM | [10] 31 µM | [12] 32.4 µM | [13] 32.5 µM | [14] 0.371 µM | [15] 31.1 µM | CD40, CD40 (gene 958) [16] 4.12 µM | CD69, CD69 (gene 969) 20 µM | [18] 31.1 µM | [17] 32.2 µM

CC(=O)Nc1ccc(O)cc1
inactive: [1] | [2] | [3] | [4] | CD40, CD40 (gene 958) [5] | [6] | [7] | [8] | [9] | [10] | [11] | [12] | [13] | [14] | [15] | CD38, CD38 (gene 952) | CD40, CD40 (gene 958) [16] | CD69, CD69 (gene 969) | [18]

COC1=CC(=O)C[C@@H](C)[C@]12Oc1c(Cl)c(OC)cc(OC)c1C2=O
active: [2] 0.119 µM | [3] 0.572 µM
inactive: [1] | [4] | CD40, CD40 (gene 958) [5] | [6] | [7] | [8] | [9] | [10] | [11] | [12] | [13] | [14] | [15] | CD38, CD38 (gene 952) | CD40, CD40 (gene 958) [16] | CD69, CD69 (gene 969) | [17]
